RGS8-Gao – RGS8-Galphao binding modulators, primary screen, biochemical, multiplexed bead flow cytometry. response (percent of control binding), % at 10 µM. actives lie on both sides. Guanine nucleotide-binding protein G(o) subunit alpha (Homo sapiens), P09471. actives 0.34% (n = 220,000); in the data active = response below about 60% or above about 140%; inactive = in between;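 also: Galphao activated as the GDP aluminium fluoride complex binding bead-coupled RGS8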
Target sequence (P09471 whole entry, looked up): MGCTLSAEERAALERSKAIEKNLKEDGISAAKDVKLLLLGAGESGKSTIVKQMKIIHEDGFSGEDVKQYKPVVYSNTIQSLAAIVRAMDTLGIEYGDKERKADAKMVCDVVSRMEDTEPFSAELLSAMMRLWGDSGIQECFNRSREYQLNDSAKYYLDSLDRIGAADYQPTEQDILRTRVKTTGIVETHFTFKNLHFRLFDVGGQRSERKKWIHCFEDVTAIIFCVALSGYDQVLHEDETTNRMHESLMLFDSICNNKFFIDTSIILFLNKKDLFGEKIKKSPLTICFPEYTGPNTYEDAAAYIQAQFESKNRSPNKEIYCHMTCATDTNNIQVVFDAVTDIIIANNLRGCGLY
Avidin bead fluor – green autofluorescence of compounds with avidin beads – biophysical, 488/530 nm, flow cytometry, artefact control, profiling panel. compound fluorescence 488/530 nm; active compounds read high. fluorescence (KMESF) at 10 µM. actives 0.38% (n = 220,000); in the data active = fluorescence above about 47
RGS16-Gao HTS – modulators of RGS16 binding to Galphao, primary screen, biochemical, human proteins, multiplexed bead flow cytometry | actives 0.38% (n = 220,000) | Regulator of G-protein signaling 16 (Homo sapiens) + Guanine nucleotide-binding protein … | bead-based flow cytometry RGS16-Galphao binding, fluorescence; actives lie on both sides | binding response (% of control), % at 10 µM;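 also: Galphao activated by GDP with aluminum fluoride before binding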
Target sequence (O15492 whole entry, looked up): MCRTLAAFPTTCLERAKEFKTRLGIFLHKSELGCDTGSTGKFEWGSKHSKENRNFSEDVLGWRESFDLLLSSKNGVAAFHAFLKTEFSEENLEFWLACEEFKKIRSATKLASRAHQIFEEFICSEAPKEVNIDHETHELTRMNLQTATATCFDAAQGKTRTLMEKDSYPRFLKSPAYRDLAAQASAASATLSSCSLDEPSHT
Target sequence (P09471 whole entry, looked up): as the sequence (P09471 whole entry, looked up) above
GSH fluor – compound fluorescence on glutathione beads, profiling panel, artefact control, biophysical, 488/530 nm, flow cytometry | AID 1776, 2009 | fluorescence (KMESF) at 10 µM | GSH beads flow cytometry, compound fluorescence 488/530 nm; active compounds read high | actives 0.25% (n = 190,000); in the data active = fluorescence above about 89;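 also: glutathione beads carrying GST-tagged Bcl family fusion proteins plus one bare bead set; values are compound well signal with DMSO vehicle wells as background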
RGS4-Gao reg – modulators of RGS4 binding to Galphao, primary screen, biochemical, multiplexed bead flow cytometry. Guanine nucleotide-binding protein G(o) subunit alpha (Homo sapiens), P09471. actives lie on both sides. binding response (% of control), % at 10 µM. actives 0.33% (n = 220,000). AID 1415, 2008; in the data active = binding response below about 49% or above about 150%; inactive = in between;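 also: fluorescent Galphao activated with aluminum fluoride binding bead-coupled RGS4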
RGS7-Gao – RGS7-Galphao binding modulators, primary screen, biochemical, multiplexed bead flow cytometry. Guanine nucleotide-binding protein G(o) subunit alpha (Homo sapiens), P09471. binding response (% of control), % at 10 µM. AID 1439, 2008. actives lie on both sides. actives 0.35% (n = 220,000); in the data active = binding response below about 49% or above about 150%; inconclusive = no clear call, values can overlap the other calls; inactive = in between;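 also: fluorescent Galphao held in activated GDP-AlF4 state binding bead-coupled RGS7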
RGS4-Gao HTS – modulators of RGS–Galpha-o binding, primary screen, biochemical, multiplexed beads, flow cytometry, RGS4/7/8/16/19; multiplexed bead flow cytometry; shares compounds with RGS16-Gao HTS; AID 1504, 2009; RGS4–Galpha-o binding response, % at 10 µM; actives 99% (n = 1,600);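 also: fluorescently labeled Galpha-o bound to GDP with aluminium fluoride binding biotinylated RGS beads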
Avidin counter – disruption of biotin probe capture by avidin, counter-screen for RGS protein interaction modulators, biochemical, flow cytometry, bead-based. AID 1783, 2009. inhibition, % at 10 µM. streptavidin beads, fluorescein-biotin binding. 1,700 tested, under 10 active. shares compounds with RGS16-Gao HTS;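 active = inhibition above 50%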;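 also: median green fluorescence of gated singlet beads compared with DMSO control wells; 0% = DMSO wells and 100% = complete loss of bead fluorescence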
RGS8-Gao confirm – RGS8-Galphao binding modulators, confirmation, biochemical, multiplexed bead flow cytometry, single concentration. actives 3% (n = 1,700). AID 1836, 2009. bead-based flow cytometry RGS8-Galphao binding, fluorescence; actives lie on both sides. shares compounds with RGS16-Gao HTS. binding response (% of control), % at 10 µM; in the data active = binding response below about 72% or above about 130%; inactive = in between;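 also: Galphao activated as GDP AlF4 complex before binding bead RGS8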
RGS7-Gao confirm – RGS7-Galphao binding modulators, confirmation, biochemical, multiplexed bead flow cytometry, single concentration; shares compounds with RGS16-Gao HTS; bead-based flow cytometry RGS7-Galphao binding; actives lie on both sides; response (percent of control binding), % at 10 µM; actives 7.8% (n = 1,700); AID 1837, 2009; in the data active = response below about 75% or above about 130%; inactive = in between;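 also: fluorescent Galphao activated with GDP and aluminum fluoride binding bead-coupled RGS7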
RGS16-Gao single – modulators of RGS16-Galphao protein binding, confirmation, biochemical, single concentration, multiplexed bead flow cytometry | bead-based flow cytometry; actives lie on both sides | shares compounds with RGS16-Gao HTS | response (% of control binding), % at 10 µM | AID 1838, 2009 | actives 4% (n = 1,700); in the data active = response below about 74% or above about 130%; inactive = in between;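 also: Galphao activated as the GDP aluminium fluoride complex binding bead-coupled RGS16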
RGS4-Gao single – modulators of RGS4-Galphao protein binding, confirmation, biochemical, single concentration, multiplexed bead flow cytometry; binding response (% of control), % at 10 µM; shares compounds with RGS16-Gao HTS; actives 4% (n = 1,700); actives lie on both sides; in the data active = binding response below about 74% or above about 130%; inactive = in between
RGS19-Gao conf – regulators of RGS19-Galphao binding, confirmation, biochemical, single point, multiplexed bead flow cytometry; shares compounds with RGS16-Gao HTS; bead-based flow cytometry RGS19-Galphao binding; actives lie on both sides; response (percent of control binding), % at 10 µM; actives 5% (n = 1,700); AID 1841, 2009; in the data active = response below about 50% or above about 160%; inactive = in between;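 also: 100% = no compound control and 0% = blank background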
Starred values were filed as active, the others as inactive; ? = inconclusive; . = no result shown; [ ] = dose if it differs, or a comment. A selection: hits, their analogues and other compounds. The true share with any hit is near 1.2%. Unless noted, no rule for the calls is given here.

SMILES	RGS8-Gao	Avidin bead fluor	RGS16-Gao HTS	GSH fluor	RGS4-Gao reg	RGS7-Gao	RGS4-Gao HTS	Avidin counter	RGS8-Gao confirm	RGS7-Gao confirm	RGS16-Gao single	RGS4-Gao single	RGS19-Gao conf
COc1ccccc1/C=C/C=N/NC(=O)CC1C(=O)NN=C1C (stereo not drawn)	99.3	8	102.5	.	99.8	?	.	.	.	.	.	.	.
Cc1c(-c2n[nH]c(=S)n2-c2ccc(Br)cc2)nnn1-c1ccc(Cl)cc1	102.5	.	103.3	14	109.9	.	.	-1.9	85.6	98.2	86.2	89.5	66.9
Cc1cccc(C(=O)NNC(=O)C2CCCO2)c1 (stereo not drawn)	12.4*	-2	1.0*	24	20.8*	14.1*	.	1.4	119.5	136.8*[activator]	123.5	132.0*[activator]	134.6
CCn1c(SCC(=O)Nc2cc(C(C)(C)C)nn2-c2ccccc2)nnc1-c1cccs1	95.8	86*	91.3	18	110.1	185.4*[activator]	110.1*	-0.5	93.6	88.8	95.2	92.5	86.1
CCOc1ccc2sc(NS(=O)(=O)c3ccc(OC)c(OC)c3)nc2c1	.	.	.	42	.	.	.	0.1	100.8	101.8	98.9	98.7	106.7
COCC(=O)N(Cc1cc2ccc(C)cc2[nH]c1=O)c1ccc(OC)cc1	77.9	8	-28.2*	7	86.4	87.1	86.4*	-0.4	103.7	100.1	102.3	99.5	102.8
CCc1ccc(N/C(N)=N/c2nc(CSc3ncccn3)cc(=O)[nH]2)cc1	106.2	10	111.2	31	102.8	102.2	.	.	.	.	.	.	.
O/N=C/c1cccnc1Sc1ccccc1	162.5*[activator]	24	179.9*[activator]	11	152.4*[activator]	157.3*[activator]	.	-0.2	101.9	99.5	101.3	99.2	105.7
Cc1cc(C)cc(OCC(=O)NNC(=O)c2ccoc2C)c1	102.9	8	97.8	44	101.7	99.5	.	.	.	.	.	.	.
CSCCOC(=O)C1=C(C)Nc2ccc(C)cc2S1	100.4	7	98.9	6	102.9	104.6	.	.	.	.	.	.	.
CC(C)CNC(=O)COC(=O)CCC(=O)c1ccc(Cl)cc1	95.9	7	81.4	12	96.4	98.7	.	.	.	.	.	.	.
Cc1cc(NS(=O)(=O)c2ccc(NC(=S)NC(=O)c3ccncc3)cc2)no1	105.7	5	105.5	.	106.3	?	.	.	.	.	.	.	.
NC(=O)[C@@H]1CC2(CC(c3cccc(NC(=O)COc4ccc(Cl)cc4)c3)=NO2)CN1C(=O)c1ccccc1 (stereo partly drawn)	104.1	12	99.8	.	103.0	?	.	.	.	.	.	.	.
CCCc1cc(-c2nc(-c3ccc(Br)cc3)cs2)ccn1	68.3	5	-6.4*	7	82.7	75.5	82.7*	-0.8	100.5	97.3	98.0	99.3	105.4
CCC(=O)NC1=C(Cl)C(=O)C(NC(=O)CC)=C(Cl)C1=O	52.8*	3	8.6*	.	73.0	?	73.0*	-1.5	35.1*	54.0*	-3.1*	77.2	-6.5*
CCCC(N)CCCCCC(=O)O (stereo not drawn)	123.2	14	332.5*[activator]	25	129.4	120.1	129.4*	-2.5	99.5	97.6	97.9	101.1	93.0
CCOP(=O)(OCC)C(Nc1ccc(F)cc1)c1ccccc1 (stereo not drawn)	.	.	.	.	149.5	.	.	0.8	99.7	93.9	99.2	99.5	93.5
CCCN1C(=O)c2ccc(C(=O)Nc3cc(C)on3)cc2C1=O	101.6	9	102.4	17	99.5	98.6	.	.	.	.	.	.	.
CCOC(=O)C1=C(C)NC(C)=C(C(=O)OCCNC(=O)c2cccnc2)C1c1cccc([N+](=O)[O-])c1 (stereo not drawn)	123.9	3	213.2*[activator]	6	108.3	110.7	108.3*	-1.6	85.3	70.3*	77.6	80.8	103.8
CCOc1cccc2cc(-c3nnc(NCc4ccc5c(c4)OCO5)s3)c(=O)oc12	.	.	.	9	.	.	.	-1.0	105.2	105.1	120.2	106.7	166.7*[activator]
CCSc1nnc(Nc2ccccc2)s1	41.9*	7	20.6*	11	14.6*	24.8*	.	-0.6	100.8	92.2	100.7	96.5	99.2
NCC(c1ccccc1)(c1ccccc1)c1ccccc1	79.4	9	23.7*	4	97.5	97.5	97.5*	-0.4	101.8	98.3	101.6	97.7	103.0
O=C(O)CCC(=O)Nc1sc2c(c1C(=O)Nc1cccc3ccccc13)CCCCC2	173.5*[activator]	2	286.3	13	192.6*[activator]	190.5*[activator]	.	0.0	98.3	101.3	100.1	100.6	101.8
O=C(Nc1ccc(CN2CCCCC2)cc1)c1ccc(Br)o1	103.2	14	103.7	36	101.7	104.0	.	.	.	.	.	.	.
Nc1[nH]nc2nc(N3CCCC3)nc(-c3ccccc3)c12	100.2	3	101.6	33	97.9	96.0	.	.	.	.	.	.	.

Bioassay records: PubChem, NMMLSC
